In PubChem BioAssay (EPA / NIEHS):
Values joined by “and” are separate entries in the source; they are usually repeats but may differ in a detail not shown here. Identical values can stand only once. Results filed as inconclusive are left out. Active and inactive are the calls of the source. How the source made its calls, unless noted: active means hit-call score of the fitted dose curve at least 0.9, where 1 is the maximum; inconclusive means response in the unintended direction; inactive means score below 0.9.

Key:
[1] = CCTE_Mundy_HCI_Cortical_NOG_NeuriteCount: CCTE's Neurite Outgrowth Assay in rat cortical cells for Neurite Count, Mundy Lab (AID 2284212; active means hit-call score of the fitted dose curve at least 0.9, where 1 is the maximum; inactive means score below 0.9;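 further: cells fixed about two days after chemical exposure began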)
Method in brief: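 Rat cortical primary cells; compound added 2 h post-plating, 1/10 dilution of working solution. Anti-betaIII-tubulin/AF488 ICC; ArrayScan neurite count vs DMSO.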

[2] = CCTE_Mundy_HCI_Cortical_NOG_NeuriteLength: CCTE's Neurite Outgrowth Assay in rat cortical cells for Neurite Length, Mundy Lab (AID 2284213; active means hit-call score of the fitted dose curve at least 0.9, where 1 is the maximum; inactive means score below 0.9)
Method in brief: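 First, rat primary cortical cells were plated and, 2 h later, given test chemical as a 1/10 dilution. Finally, βIII-tubulin immunostaining enabled automated imaging of neurite length.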

[3] = CCTE_Mundy_HCI_Cortical_NOG_NeuronCount: CCTE's Neurite Outgrowth Assay in rat cortical cells for Neuron Count, Mundy Lab (AID 2284236);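 further: neurons counted by imaging betaIII-tubulin and Hoechst stained cortical cells; cells exposed to compound for about 48 hours before fixation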
Method in brief: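 Read-out: neuron number by high-content imaging of betaIII-tubulin (Alexa Fluor-488) and Hoechst-labelled rat primary cortical cells.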

[4] = CCTE_Mundy_HCI_Cortical_NOG_BPCount: CCTE's Neurite Outgrowth Assay in rat cortical cells for Branch Point Count, Mundy Lab (AID 2284237; active means hit-call score of the fitted dose curve at least 0.9, where 1 is the maximum; inactive means score below 0.9)
Method in brief: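 Measured 50.33 h after dosing, this morphology endpoint uses rat primary cortical cultures labelled for betaIII-tubulin. Branch points are quantified by high-content imaging, with DMSO as negative control and baseline.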

[5] = CCTE_Deisenroth_H295R-HTRF_384WELL_ESTRADIOL: CCTE's H295R-HTRF Assay Evaluation of Estradiol Concentration, Deisenroth Lab (AID 2284361; active means hit-call score of the fitted dose curve at least 0.9, where 1 is the maximum; inactive means score below 0.9); conditions: actives raise or lower the signal
Method in brief: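 Estradiol secreted into medium by H295R adrenocortical cells, quantified by HTRF after 48 h dosing over a nine-point 0.001 - 100 uM final range; gain or loss versus DMSO. Parallel ATP-luminescence viability readout; n=5 experiments.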

[6] = CCTE_Deisenroth_H295R-HTRF_384WELL_TESTOSTERONE: CCTE's H295R-HTRF Assay Evaluation of Testosterone Concentration, Deisenroth Lab (AID 2284373; active means hit-call score of the fitted dose curve at least 0.9, where 1 is the maximum; inactive means score below 0.9); conditions: actives raise or lower the signal
Method in brief: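 H295R cells were acclimated 24 h, then exposed 48 h to nine concentrations (0.001–100 uM final) in technical triplicate, n=5. Testosterone in conditioned medium was measured by HTRF (em 620/665 nm). Fitting was bidirectional versus DMSO; CellTiter-Glo viability ran on the same plates.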

[7] = CCTE_Deisenroth_H295R-HTRF_384WELL_CTOX: Cytotoxicity Assessment in CCTE's H295R-HTRF Assay, Deisenroth Lab (AID 2284380)
Method in brief: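 Luminescent ATP viability readout (CellTiter-Glo 2.0), multiplexed on plates used for hormone sampling, after 48 h chemical exposure. Human H295R cells; final concentrations 0.001–100 uM in nine steps, technical triplicates, five experiments; DMSO baseline.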

[8] = test system: Brachyury (BRA) Protein Expression, Deisenroth Lab, TBXT (gene 6862); assay: CCTE_Deisenroth_DEVTOX-GLR_legacy_Bra: (Legacy) CCTE's DevTox GLR-Endo Assay Evaluation of Brachyury (BRA) Protein Expression, Deisenroth Lab (AID 2284329; active means hit-call score of the fitted dose curve at least 0.9, where 1 is the maximum; inactive means score below 0.9)
Method in brief: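 Percent Bra-positive cells, scored by high-content imaging against a threshold of 5x BMAD over the undifferentiated control median, with the 0.2% DMSO median subtracted. RUES2-GLR cultures were dosed twice at 24 h intervals across a 48 h differentiation, at 1 nM–200 uM in ten steps, with n=4 replicates.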

[9] = CCTE_Deisenroth_DEVTOX-GLR_legacy_CellCount: (Legacy) Viability Assessment in CCTE's DevTox GLR-Endo Assay, Deisenroth Lab (AID 2284331; active means hit-call score of the fitted dose curve at least 0.9, where 1 is the maximum; inactive means score below 0.9); conditions: actives raise or lower the signal
Method in brief: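 Seed RUES2-GLR 24 h; differentiate 48 h, dosing at 0 and 24 h; fix, stain nuclei; image 5 fields/well; count nuclei. Conc. 1 nM - 200 uM, single technical replicate, n=4 experiments; bidirectional fit vs 0.2% DMSO.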

[10] = test system: SRY-box transcription factor 17 (SOX17) Protein Expression, Deisenroth Lab, SOX17 (gene 64321); assay: CCTE_Deisenroth_DEVTOX-GLR_legacy_Sox17: (Legacy) CCTE's DevTox GLR-Endo Assay Evaluation of SRY-box transcription factor 17 (SOX17) Protein Expression, Deisenroth Lab (AID 2284341; active means hit-call score of the fitted dose curve at least 0.9, where 1 is the maximum; inactive means score below 0.9); conditions: actives raise or lower the signal
Method in brief: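 Using the RUES2-GLR line, compounds are tested as 10-point series during 48-h defined-media differentiation. Sox17 reporter fluorescence per cell determines positivity; endpoint is percentage positive, analysed bidirectionally versus DMSO baseline.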

[11] = test system: SRY-box transcription factor 2 (SOX2) Protein Expression, Deisenroth Lab, SOX2 (gene 6657); assay: CCTE_Deisenroth_DEVTOX-GLR_legacy_Sox2: (Legacy) CCTE's DevTox GLR-Endo Assay Evaluation of SRY-box transcription factor 2 (SOX2) Protein Expression, Deisenroth Lab (AID 2284346; active means hit-call score of the fitted dose curve at least 0.9, where 1 is the maximum; inactive means score below 0.9)
Method in brief: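 Percent Sox2-positive cells was scored by high-content imaging of 5 fields per well. Positivity cutoff was 5x BMAD over the directed endoderm control, and the DMSO median was subtracted. Cells were RUES2-GLR, dosed twice at 24-h intervals over 48 h of differentiation (1 nM-200 uM).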

DIO2 (gene 1734) = assay: CCTE_GLTED_hDIO2: CCTE's human Deiodinase 2 (DIO2) Inhibition Assay, Great Lakes Toxicology and Ecology Division (GLTED) Lab (AID 2284050)
Method in brief: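 Triplicate cell-free incubations (3 h) of human DIO2 with chemical preceded colorimetric Sandell-Kolthoff quantitation of liberated iodide; DMSO served as negative control for curve fitting.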

DIO3 (gene 1735) = assay: CCTE_GLTED_hDIO3: CCTE's human Deiodinase 3 (DIO3) Inhibition Assay, Great Lakes Toxicology and Ecology Division (GLTED) Lab (AID 2284055);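 further: potency is for inhibition seen as loss of released iodide signal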
Method in brief: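 Steps: incubate adenovirus-produced hDIO3 with chemical for 3 hours; detect freed iodide via cerium-arsenic Sandell-Kolthoff colorimetry; compare with DMSO baseline.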

[12] = target: Estrogen receptor (Homo sapiens) (UniProt P03372); assay: CCTE_Deisenroth_AIME_96WELL_LUC_Active: CCTE's 96-well Estrogen Receptor Transactivation Assay with AIME metabolic competence (ERTA luciferase; metabolism positive), Deisenroth Lab (AID 2284023)
Method in brief: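 Metabolism-positive mode: induced rat hepatic S9 in alginate microspheres conditions test solutions (0.002 - 200 uM, 10 points) for 2 hours. VM7Luc4E2 ER luciferase reporter cells then exposed 24 h; positive-direction fit against 17beta-estradiol, n=4 typical.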

[13] = target: Estrogen receptor (Homo sapiens) (UniProt P03372); assay: CCTE_Deisenroth_AIME_96WELL_LUC_Inactive: CCTE's 96-well Estrogen Receptor Transactivation Assay without AIME metabolic competence (ERTA luciferase; metabolism negative), Deisenroth Lab (AID 2284025)
Method in brief: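 Metabolism-negative arm: chemicals (0.002–200 uM, 10 points) incubated 2 h with alginate-water microspheres, then medium moved onto VM7Luc4E2 cells for 24 h luciferase read-out. Positive direction vs 17beta-estradiol; n≥4 experiments.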

[14] = CCTE_Deisenroth_AIME_96WELL_CTox_Active: Cytotoxicity Assessment (CTOX) in CCTE's 96-well Estrogen Receptor Transactivation Assay with AIME metabolic competence (metabolism positive), Deisenroth Lab (AID 2284028)
Method in brief: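 Cytotoxicity in VM7Luc4E2 breast cells after 24 h exposure to medium from a 2 h metabolic pre-incubation with induced rat hepatic S9 in alginate microspheres; fluorescent live-cell protease readout, 10-point series 0.002–200 uM, n=4.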

[15] = CCTE_Deisenroth_AIME_96WELL_CTox_Inactive: Cytotoxicity Assessment (CTOX) in CCTE's 96-well Estrogen Receptor Transactivation Assay without AIME metabolic competence (metabolism negative), Deisenroth Lab (AID 2284029)
Method in brief: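 Cytotoxicity in VM7Luc4E2 breast cells was scored as loss of fluorescent signal from a live-cell protease substrate 24 h after exposure, using bidirectional curve fitting. Test media came from a 2 h metabolism-negative pre-incubation (alginate-water, no hepatic S9) of compounds at 0.002-200 uM, with at least four replicates.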

Estrogen receptor (Homo sapiens), sequence (P03372 whole entry, looked up): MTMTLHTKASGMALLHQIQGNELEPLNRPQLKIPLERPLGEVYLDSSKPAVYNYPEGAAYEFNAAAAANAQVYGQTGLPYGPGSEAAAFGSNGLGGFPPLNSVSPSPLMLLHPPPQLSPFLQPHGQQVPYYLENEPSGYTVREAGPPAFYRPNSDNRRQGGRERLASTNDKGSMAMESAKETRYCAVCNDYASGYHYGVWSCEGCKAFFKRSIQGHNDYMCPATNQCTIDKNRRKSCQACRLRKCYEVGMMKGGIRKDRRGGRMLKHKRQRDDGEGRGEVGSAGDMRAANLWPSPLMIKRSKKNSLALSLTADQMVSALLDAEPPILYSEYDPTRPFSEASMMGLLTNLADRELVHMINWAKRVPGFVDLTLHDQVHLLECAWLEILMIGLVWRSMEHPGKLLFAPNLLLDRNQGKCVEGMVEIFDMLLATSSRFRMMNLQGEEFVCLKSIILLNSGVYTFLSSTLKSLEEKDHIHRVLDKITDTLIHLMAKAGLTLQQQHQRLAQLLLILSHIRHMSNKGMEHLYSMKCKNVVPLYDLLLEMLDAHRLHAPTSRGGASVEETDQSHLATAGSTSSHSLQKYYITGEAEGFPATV

## CCN(CC)CCCC(C)Nc1nc(C)cc(Nc2ccc3nc(C)cc(N)c3c2)n1 (configuration not stated)
[1]
  outcome: inactive
[2]
  outcome: inactive
[3]
  outcome: inactive
[4]
  outcome: inactive

## Clc1ccc(COC(Cn2ccnc2)c2ccc(Cl)cc2Cl)cc1 (configuration not stated)
[5]
  AC50: 0.703 µM (active)
[6]
  AC50: 0.327 µM (active)
[7]
  outcome: inactive

## NC(=O)c1ccc(-c2nc(-c3ccc4c(c3)OCO4)c(-c3ccccn3)[nH]2)cc1
[8]
  outcome: inactive
[9]
  outcome: inactive
[10]
  outcome: inactive
[11]
  outcome: inactive

## COc1cc(O)c(CC=C(C)C)c(O)c1C(=O)/C=C/c1ccc(O)cc1
DIO2 (gene 1734)
  AC50: 215 nM (active) and 797 nM (active)
DIO3 (gene 1735)
  AC50: 150 nM (active) and 222 nM (active)

## O=C(C=Cc1ccccc1)c1ccccc1
[12]
  AC50: 31.9 µM (active)
[13]
  AC50: 28.2 µM (active)
[14]
  outcome: inactive
[15]
  AC50: 114 µM (active)
